Drawing on PubChem BioAssay AID493169 (National Center for Advancing Translational Sciences (NCATS), 2011), this text covers Potency for 17 compounds.

Inconclusive results are not listed. Where a call stands in place of a potency, no number is given. Calls of active or inactive are those of the source. Calls follow the shape of the dose curve; as a rule, active = well fitted inhibition curve with a large enough effect; inconclusive = small, poorly fitted or top-dose-only effect; inactive = flat fitted curve, though single readings scatter.
Potency is read from the fitted curve at half-maximal effect.

A short description of the assay: CHOP2 Reporter Counterscreen Assay for Inhibitors of Ubiquitin-specific Protease USP2a.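 Also: activated enterokinase alone at 50 pM in a cell-free format rather than USP2a or CHOP2; nearly all actives have a fitted effect of over 55% in size.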 The settings on record: purified enterokinase, fluorogenic substrate, 485/531 nm; series mostly up to 38.3 µM. A digest of the protocol:
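Cell-free counterscreen with pre-activated enterokinase alone (50 pM final) in 20mM Tris-HCl pH 8.0, 2mM CaCl2, 2mM beta-mercaptoethanol, 0.05% CHAPS; compound preincubation 30 min RT, reporter substrate 25nM final, fluorescence read after 10 min (Ex 485/Em 531).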
In the case of `CCSc1nc(N2CCCCC2)c2c(c1C#N)CCCC2`, the Potency result was “inactive”. The entry for `O=C1NCC(CN(c2ccccc2)c2ccccc2)O1` (configuration not stated) is “inactive”; for `N=C1C(c2nc3ccccc3c(=O)[nH]2)=C(O)CN1CCc1ccccc1` it is “inactive”; for `COCc1cc(C)nc(OCC(=O)N/N=C\c2cc(C)n(-c3cccc(C(F)(F)F)c3)c2C)c1C#N` it is “inactive”. The result for `O=C(OCc1nc2ccccc2[n+]([O-])c1C(=O)c1ccccc1)c1cccs1` reads “inactive”; that for `Cc1ccccc1NC(=O)CSc1nnc(-c2ccco2)c(-c2ccco2)n1`, “inactive”; that for `Cc1nn(CC(=O)Nc2cccc(S(N)(=O)=O)c2)c(C)c1[N+](=O)[O-]`, “inactive”. Regarding `Cc1ccc2[nH]c3c(c2c1)CN(C(=O)CN1CCSCC1)CC3`, the Potency result was “inactive”. The entry for `COc1cc(-c2nc(-c3ccc4c(c3)-c3ccccc3S4(=O)=O)c(-c3ccccc3)[nH]2)cc(OC)c1O` is “inactive”; for `CCOC(=O)Cn1c(=O)oc2cc(S(=O)(=O)Nc3cc(Cl)ccc3OC)ccc21` it is “inactive”; for `CC(OC(=O)CN(C)S(=O)(=O)c1ccc(Cl)cc1)C(=O)Nc1ccc(N2CCOCC2)cc1` (configuration not stated) it is “inactive”. The result for `O=C(CC1Oc2ccccc2NC1=O)NCc1ccc(Cl)cc1` (configuration not stated) reads “inactive”; that for `Cc1ccc(-c2c(C)n([O-])c3c([n+]2=O)CCC3)o1`, “inactive”; that for `O=C(CSc1nc(O)cc(=O)n1-c1ccccc1)NC1CCCCC1`, “inactive”. The entry for `COc1ccc(CN(Cc2cc3cc(C)ccc3[nH]c2=O)C(=O)N(C)C)cc1` is “inactive”; for `COc1cccc(OC)c1-c1nn2c(-c3cc(-c4ccccc4)n[nH]3)nnc2s1` it is 5.62 µM (active); for `FC(F)Sc1ccc(NC(=S)NC2CCCCC2)cc1` it is “inactive”.
